Sfp PPTase inh – qHTS Assay for Inhibitors of Bacillus subtilis Sfp phosphopantetheinyl transferase (PPTase); 4'-phosphopantetheinyl transferase ffp (Bacillus subtilis), Q9F4F7; Biochemical Sfp PPTase activity, qHTS; Potency, µM, most hits filed as inhibitors; 310,000 tested, 3.5% active;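 further: the enzyme is Sfp with the accession as filed and its product quenches rhodamine fluorescence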
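Buffer: 50 mM Hepes-Na pH 7.6, 10 mM MgCl2, 0.01% Nonidet P-40, 0.01% BSA. Enzyme 15 nM, pre-exposed to compound 15 min; substrates then added and fluorescence change tracked over 30 min.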
PLK1 PBD block – qHTS for Inhibitors of PLK1-PDB (polo-like kinase 1 - polo-box domain): Primary Screen; Plk1 PBD binding of FITC phosphopeptide, fluorescence polarization; Potency, µM, most hits filed as inhibitors; 360,000 tested, 2.8% active; further: series mostly up to about 57 µM; nearly all actives have a fitted effect of over 65% in size
CCT chaperon mod – High-Throughput Screening for Modulators of Cytosolic Chaperonin Activity. activity change, % (no concentration beside the values), hits read low. purified chaperonin ATPase assay, HTRF ADP detection, 30 min. AID 651819, 2012. 360,000 tested, 0.3% active; in the data active means activity change below about -30%
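Nucleotide hydrolysis assay: TRiC at 20–40 nM final (set by batch activity) with 10 uM ATP, 30 min at 37 °C, in presence of 76 uM compound. Detection by competitive ADP HTRF, 30 min ambient.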
G9a inh – qHTS Assay for Inhibitors of Histone Lysine Methyltransferase G9a. G9a H3K9 monomethylation, AlphaScreen, 2 h. Potency, µM (series often up to 102 µM), most hits filed as inhibitors. 350,000 tested, 8.8% active. AID 504332, 2011; further: nearly all actives have a fitted effect of over 75% in size
Target sequence (Q96KQ7 913-1193 limits assumed): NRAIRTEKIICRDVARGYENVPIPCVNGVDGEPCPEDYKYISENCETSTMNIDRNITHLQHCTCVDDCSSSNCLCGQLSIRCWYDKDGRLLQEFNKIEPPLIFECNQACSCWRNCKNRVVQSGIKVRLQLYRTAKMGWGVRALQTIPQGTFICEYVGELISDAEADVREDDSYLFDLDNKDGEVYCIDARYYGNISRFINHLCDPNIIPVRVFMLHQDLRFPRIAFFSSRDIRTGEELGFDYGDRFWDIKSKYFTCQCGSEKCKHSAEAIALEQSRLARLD
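Chemiluminescent proximity detection of H3K9 monomethylation, read after 10 min bead incubation in the dark. Reaction: 20 nM G9a, 500 nM biotin-H3K9 peptide, 20 uM SAM cofactor, 2 h, room temperature, following 15 min enzyme-compound preincubation.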
VDR inh – Inhibitors of the vitamin D receptor (VDR): qHTS | VDR-SRC2-3 peptide fluorescence polarization, 2 h | AID 504847, 2011 | Potency, µM, actives largely listed as inhibitors | 400,000 tested, 0.93% active | Vitamin D3 receptor (Homo sapiens), P11473
Target sequence (P11473 whole entry, looked up): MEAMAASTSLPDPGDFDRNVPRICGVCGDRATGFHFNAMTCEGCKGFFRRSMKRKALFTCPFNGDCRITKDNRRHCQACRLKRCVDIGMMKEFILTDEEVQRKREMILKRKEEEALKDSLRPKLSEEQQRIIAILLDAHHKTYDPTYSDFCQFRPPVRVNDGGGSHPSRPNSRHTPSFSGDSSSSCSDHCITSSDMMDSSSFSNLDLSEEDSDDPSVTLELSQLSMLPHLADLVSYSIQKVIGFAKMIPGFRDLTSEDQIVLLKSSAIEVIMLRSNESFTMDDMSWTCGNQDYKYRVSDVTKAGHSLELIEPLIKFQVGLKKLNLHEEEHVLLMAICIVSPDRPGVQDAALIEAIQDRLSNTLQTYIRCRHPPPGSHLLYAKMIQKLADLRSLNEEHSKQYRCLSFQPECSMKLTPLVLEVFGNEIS
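Two reagent solutions held at 4 deg C in the dark were dispensed, compounds pinned at 23 nl, and the mixture incubated 2 h at room temperature. Read-out: fluorescence polarization of VDR–SRC2-3 peptide binding.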
MmCpn inh – Inhibitors of TCP-1 ring complex (TRiC) of Methanococcus maripaludis (MmCpn): qHTS; Chaperonin Mm-Cpn (Methanococcus maripaludis); purified Mm-Cpn ATPase, ADP Transcreener TR-FRET; Potency, µM (doses to about 76.9 µM), usual class: inhibitors; 330,000 tested, 0.031% active; AID 504842, 2011; further: nearly all actives have a fitted effect of over 80% in size
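Compound-treated chaperonin, 25 nM final, turns over 10 uM ATP at 37°C for 30 min following a 10 min preincubation; ADP generated competes with ADP-d2 for Eu-cryptate antibody, lowering FRET.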
A number is an active result; i = inactive; ? = inconclusive; nt = not tested or not shown; [ ] = dose if it differs, or a comment. This is a sample that favours compounds with a hit; in the whole collection about 10% have one here. Unless noted, the call rests on the fitted dose curve; in most records, active means well fitted curve in the direction sought with a large enough effect; inconclusive means small, poorly fitted or top-dose-only effect, or another doubt; inactive means no such curve, though single readings can be large; an effect the other way counts as inactive or inconclusive.

SMILES	Sfp PPTase inh	PLK1 PBD block	CCT chaperon mod	G9a inh	VDR inh	MmCpn inh
N#Cc1nc(COc2ccccc2Cl)oc1NCCc1ccccc1	nt	nt	nt	?	i	nt
COc1cc(C2C(C(C)=O)=C(O)C(=O)N2Cc2ccccc2)ccc1O (stereo not drawn)	i	i	i	44.7µM	i	i
Cc1ccc(CNC(=O)c2ccc3nc(SCc4ccc(F)cc4)[nH]c3c2)cc1	nt	nt	nt	7.94µM	i	nt
Cc1cccc(C)c1OCC(=O)Nc1c(C(=O)c2ccccc2)oc2ccccc12	nt	nt	nt	i	?	nt
Cc1nc(NCC2CCCO2)[nH]c(=O)c1CCC(C)C (stereo not drawn)	i	i	i	i	i	i
CCOC(=O)CC1Sc2ccccc2NC1=S (stereo not drawn)	40µM	i	i	45µM	i	i
Clc1ccccc1N1CCN(c2ncnc3c2c(-c2ccccc2)cn3-c2ccccc2)CC1	nt	nt	nt	i	i	nt
CC[C@@]1(c2ccccc2C)C(=O)N(C(=O)OC)N1C(=O)OC	?	11µM	i	nt	?	i
O=S(=O)(Nc1ncccn1)c1ccc(NC(=S)NCc2ccco2)cc1	?	?	i	?	i	i
O=C1CC(c2ccco2)CC(O)=C1C=Nc1cc(Cl)cc(Cl)c1 (stereo not drawn)	40µM	i	i	10µM	i	i
COc1cc(/C=C2/SC(=O)N(Cc3ccccc3Cl)C2=O)ccc1OCc1ccncc1	i	i	i	i[0.501 µM]	89µM	i
COc1ccccc1CNC(=O)c1ccc2c(c1)N(Cc1cc(C)ccc1C)C(=O)c1ccccc1S2	nt	nt	nt	i	i	nt
COc1ccc(NC(=O)Cn2cnc3ccccc3c2=O)cc1OC	i	i	i	nt	i	i
CC[C@H](C)[C@H](NC(=O)[C@H](CC(C)C)NC(=O)[C@@H](N)CO)C(=O)NCC(=O)N[C@@H](CCCN=C(N)N)C(=O)N[C@@H](CC(C)C)C(=O)O	i	nt	nt	nt	i	nt
COc1ccc(Br)cc1CNC(=O)c1cc(=O)[nH]c2ccc(S(=O)(=O)N3CCCCC3C)cc12 (stereo not drawn)	nt	nt	nt	i	i	nt
Cc1ccc(N(C)C(=O)C2CCN(S(=O)(=O)c3c(C)noc3/C=C/c3c(C)cc(C)cc3C)CC2)cc1	nt	nt	nt	i	i	nt
Cc1cccc(NC(=O)N2CCN3CCCCC3C2)c1C (stereo not drawn)	nt	nt	nt	i	i	nt
COC(=O)c1ccc(CSc2n[nH]c(=S)s2)o1	i	?	i	1.12µM	i	?
COc1ccc(CC(=O)n2[nH]c(=O)ccc2=O)cc1OC	3.5µM	6.7µM	i	1.1µM	45µM	i
Oc1ccccc1N1CCN(CC(O)COCc2ccccc2Cl)CC1 (stereo not drawn)	i	i	i	10µM	i	i
CCn1c(O)c(C=Nc2ccccc2)n(-c2ccccc2)c1=S	79µM	?	i	7.9µM	i	i
Cc1ccc(NC(=O)CCCCCNS(=O)(=O)c2ccc(C)cc2)cc1	i	i	i	i	i	i
Cc1ccc(Cn2cc(CCC(=O)O)c3ccccc32)cc1	i	i	i	45µM	i	i
Cc1c(C(=O)Nc2cccc(-c3nc4ccccc4s3)c2)oc2ccc(F)cc12	nt	nt	nt	i	i	nt
CC1=C(/C=C/C(C)=C/C=C/C(C)=C/C=C/C=C(C)/C=C/C=C(C)/C=C/C2=C(C)C(=O)C(O)CC2(C)C)C(C)(C)CC(O)C1=O (stereo not drawn)	i	nt	nt	nt	i	nt
SMILES	Sfp PPTase inh	PLK1 PBD block	CCT chaperon mod	G9a inh	VDR inh	MmCpn inh
O=C(Cc1ccccc1)NC1CCN(Cc2ccccc2)CC1	i	i	i	?	i	i
Cc1ccc2nc(-c3ccc(N=Nc4cc(S(=O)(=O)O)c5ccccc5c4O)cc3)sc2c1S(=O)(=O)O	nt	nt	nt	nt	i	nt
c1ccc(CSC2=NCCCN2)cc1	i	i	i	i	i	i
S=c1[nH]nc(C2CC2c2ccc(Cl)cc2)n1-c1ccc(Cl)cc1 (stereo not drawn)	i	i	i	?	i	i
Cc1cccc2cc(-c3nc4ccc(C(=O)O)cc4[nH]3)c(=O)oc12	i	i	i	50µM	i	i
Cc1c(C#N)c(O)[nH]c(=O)c1N=Nc1ccc(Br)cc1C(=O)O	i	i	i	45µM	i	i
COc1ccc(/C(N)=N/OC(=O)Cc2cccs2)cc1OC	79µM	i	i	i	i	i
CCOC(=O)c1c(C)n(OCc2ccccc2)c2ccc3c(no[n+]3[O-])c12	79µM	i	i	i	i	i
CN1CCN(C(=S)c2ccc(-c3cccc([N+](=O)[O-])c3)o2)CC1	i	i	i	40µM	?	i
COc1ccc(OC)c2sc(N(CCCN(C)C)C(=O)CCS(=O)(=O)c3ccccc3)nc12	nt	7.5µM	i	20µM	?	i
CC(C)c1onc(C(=O)Nc2sc3c(c2C#N)CCC3)c1[N+](=O)[O-]	56.2µM	?	i	?	i	i
Cc1cccc(-c2noc(CNC(=O)c3ccccc3Br)n2)c1	nt	nt	nt	i	i	nt
CC(=O)c1ccc(NC(=O)CSc2nnc3c(n2)[nH]c2ccccc23)cc1	nt	nt	nt	i	i	nt
CN(C(=O)CSc1cccc[n+]1[O-])c1ccccc1	nt	i	i	nt	i	i
Cc1ccc(NC(=O)/C=C\C(=O)O)c([N+](=O)[O-])c1	i	i	i	39.8µM	i	i
O=c1cc(-c2ccc(O)cc2)oc2cc(OC3OC(CO)C(O)C(O)[C@H]3O[C@@H]3OC[C@@](O)(CO)C3O)cc(O)c12 (stereo partly drawn)	i	nt	nt	nt	i	nt
COc1ccc(CN2CCN(c3cccc(C)c3C)CC2)cc1OC	i	i	i	11µM	i	i
O=C(NNc1nc2ccccc2s1)C1CC1	44.7µM	i	i	i[12.7 µM]	i	i
Cc1ccc(S(=O)(=O)N(C)CC(=O)Nc2nc3ccccc3s2)cc1	i	i	i	i[12.7 µM]	i	i
CC(=O)c1ccc(NC(=O)Cn2ncc3c(C)n(Cc4ccc(F)cc4)c(C)c3c2=O)cc1	nt	nt	nt	i	i	nt
Cc1ccc(C)c(NC(=S)Nc2cccc3cnccc23)c1	31.6µM	?	i	22.4µM	i	i
O=C(CSc1cn(CCNC(=O)c2ccccc2F)c2ccccc12)Nc1ccc(F)cc1	nt	nt	nt	i	i	nt
CCN(CC)c1ccc2cc(S(=O)(=O)c3ccc(Cl)cc3)c(=O)oc2c1	i	18.9µM	i	i	i	i
Cc1nn(CCCC(=O)N2CCc3ccccc3C2)c(=O)c2cc3sccc3n12	i	i	i	79µM	i	i
c1ccc(Nc2cc(-c3ccoc3)ncn2)cc1	31.6µM	nt	nt	i[0.501 µM]	11.2µM	nt
CCNC(=O)COc1ccc(Br)cc1Cl	i	i	i	i[12.7 µM]	i	i

Screening results as filed in PubChem BioAssay.
